Bioassay records: PubChem BioAssay, several laboratories
Only some compounds are listed: those with a hit (about 2.2% of all), similar ones and a draw of the others.
GRK2 aptamer HTS: human GRK2 inhibition via aptamer displacement; bead flow cytometry, FAM-aptamer displacement from GRK2; AID 488847; hit rate 0.59% among 330,000; inhibition of aptamer binding, % at 10 µM; P25098;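 active = inhibition of aptamer binding above 40%, roughly 3 SD of noise, on plates passing a quality check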;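 note: median bead fluorescence of bound FAM aptamer so fluorescent compounds give negative values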
TMEM16A act: activators or potentiators of mouse TMEM16A chloride channel | B-score at 10 µM | HEK293 TMEM16A/YFP-H148Q/I152L, iodide quench fluorescence; hits give low values | hit rate 0.3% among 340,000 | AID 623877;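 active = fluorescence-ratio B-score plate-corrected deviation score at least 3 library SD below zero, with starting fluorescence score within 5 deviations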;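 note: channel opened by trigger with iodide after compound preincubation; score built on the fluorescence ratio of max minus min over baseline; more negative score means more quench and so TMEM16A activation or potentiation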
TLR4 MyD88 comp: TLR4-MyD88 interaction inhibition in cells; hit rate 0.18% among 200,000; HeLa CL3-4 TLR4/MyD88 BLA complementation, FRET ratio; inhibition, % at 8.4 µM; AID 861; in the data active = inhibition above about 25%
TLR9-MyD88 block: TLR9-MyD88 interaction inhibition. inhibition, % at 4.98 µM. CHO BLA complementation TLR9-MyD88, CCF4 FRET ratio. hit rate 0.21% among 340,000. Q9NR96+Q99836;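 active = inhibition above the mean over all tested compounds plus 3 SD, cut at about 21% in these data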
ANO1 block: mouse TMEM16A channel inhibition, primary screen; AID 588511; Q8BHY3; HEK293 TMEM16A/YFP iodide influx fluorescence, ionomycin; normalized B-score (activity score, 25-100; higher = stronger inhibition) at 10 µM; hit rate 1.2% among 310,000;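 active = ratio plate-corrected score three or more library SD toward inhibition, starting fluorescence score within five deviations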;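 note: score derived from kinetic fluorescence span divided by baseline fluorescence per well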
NOD2-RIPK2 inh: inhibitors of human NOD2-RIPK2 interaction | CHO BLA complementation NOD2-RIPK2, CCF4 ratio | inhibition, % at 4.98 µM | hit rate 0.38% among 360,000 | AID 624267; in the data active = inhibition above about 21%
TMEM16A reconf: reconfirmed blocker of mouse TMEM16A calcium-activated chloride channel; shares compounds with ANO1 block; HEK293 TMEM16A/YFP-H148Q, iodide quench fluorescence; ionomycin added to raise cell calcium; inhibition, % at 10 µM; hit rate 39% among 2,300;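 active = mean duplicate percent inhibition, scaled so buffer wells are 0 and the reference blocker 100, over three buffer SD above buffer mean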
TMEM16A Ca cntr: calcium mobilization counter-screen hit for TMEM16A inhibitor series; TMEM16A/YFP HEK293, Fluo4 calcium mobilization; calcium response (% of ionomycin), % at 10 µM; shares compounds with ANO1 block; hit rate 2% among 2,300;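 active = duplicate-averaged calcium signal over 20% of the ionomycin maximum, relative to buffer baseline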;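 note: each well's signal is peak minus trough fluorescence divided by its pre-addition baseline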
YFP-HEK293 quench: counter-screen for TMEM16A inhibitors: effect in parental YFP-HEK293 cells; shares compounds with ANO1 block; 2,300 tested, under 10 active; iodide YFP quench, ionomycin; YFP ratio F(max-min)/F0 at 10 µM;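 active = yellow fluorescent protein signal ratio exceeding the buffer control mean by over 5 SD of those controls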;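 note: ratio is mean of duplicate wells from kinetic YFP trace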
ClC-1 inh: blocks the rat ClC-1 voltage-dependent chloride channel | shares compounds with ANO1 block | CHO ClC-1-YFP, iodide influx fluorescence quench; iodide control reads 0, buffer control 100 | ratio percent, % at 10 µM | 2,300 tested, under 10 active | AID 652236;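 active = duplicate-mean ratio percent above the mean of iodide-only control wells, which defines zero, plus 5 of their SD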;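 note: higher percent means stronger block of ClC-1 iodide influx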
Hits are given with their value; - = inactive; . = not tested or not shown.

SMILES	GRK2 aptamer HTS	TMEM16A act	TLR4 MyD88 comp	TLR9-MyD88 block	ANO1 block	NOD2-RIPK2 inh	TMEM16A reconf	TMEM16A Ca cntr	YFP-HEK293 quench	ClC-1 inh
O=C(CSc1ncccc1-c1nc2ccccc2[nH]1)Nc1ccc2c(c1)OCCO2	-	-	-	-	-	-	.	.	.	.
COc1ccc(NC(=O)NC23CC4(C)CC(C)(CC(C)(C4)C2)C3)cc1OC	-	-	-	-	25	-	-	-	-	-
O=C(/C=C/[C@H]1O[C@@H](n2ccc(=O)[nH]c2=O)[C@H](O)[C@@H]1O)NCCCc1ccccc1	.	.	.	.	.	-	.	.	.	.
CCN(CC)c1nc(OCCNC(=O)Nc2ccccc2)nc(N(CC)CC)n1	-	-	-	-	100	-	20%	-	-	-
COc1ccc(C(C(=O)Nc2c(C)cccc2C)n2c(=O)c(-c3ccccc3)nc3ccccc32)cc1 (centres undefined)	.	.	.	.	.	-	.	.	.	.
CSc1nc(-c2ccc(Cl)cc2Cl)[nH]c(=O)c1C#N	-	-	-	-	25	-	50%	-	-	-
CN1CCN(C(=O)NC2CCCN2S(=O)(=O)c2ccc(Cl)cc2)CC1 (centres undefined)	-	-	-	-	-	-	-	-	-	-
Clc1c(Cl)c(Cl)c2n[nH]nc2c1Cl	-	-	.	-	100	-	44%	-	-	-
COCCCNC(=S)N1CCN(c2nc(-c3ccccc3)cs2)CC1	-	-	.	-	25	-	-	-	-	-
CCN(CC)S(=O)(=O)c1cc(NC(=O)COC(=O)CCC(=O)c2cccs2)ccc1C	-	-	-	-	25	-	23.5%	-	-	-
CCOC(=O)C1CCCN(c2ncnc3c2oc2ccccc23)C1 (centres undefined)	-	-	-	-	100	-	28%	-	-	-
CCOC(=O)C1CCN(c2ncnc3c2oc2ccccc23)CC1	-	-	-	-	100	-	22%	-	-	-
Cc1ccc(C(=O)CSc2nc(C(C)C)nc3ccccc23)cc1	-	-	-	-	100	-	-	-	-	-
CNC(=O)C1(C)Cc2c(-c3ccc(NC(C)=O)cc3)ccnc2O1 (centres undefined)	.	.	.	.	.	-	.	.	.	.
CN1CCN(/C=N/c2c(C#N)cnn2Cc2ccccc2)CC1	-	-	-	-	25	-	-	-	-	-
Cc1nnc2ccc(N3CCCC3)nn12	-	-	-	-	25	-	-	-	-	-
O=C(NCCCc1ccccc1)C(=O)NCC1OCCN1S(=O)(=O)c1ccc(F)cc1 (centres undefined)	-	-	.	-	25	-	-	-	-	-
CCN(CC)C(=O)C1=C(C)N(Cc2ccc(F)cc2)C(=O)C(CC(=O)NCC2CCCCC2)C1 (centres undefined)	.	.	.	-	.	-	.	.	.	.
Cc1ccc(C(=O)NC(=S)NNC(=O)COc2ccccc2C)cc1	-	-	-	-	25	-	20%	-	-	-
COc1ccc(OC)c(NC(=O)CSc2ccccc2)c1	-	-	-	-	-	-	.	.	.	.
COC(=O)/C(C#N)=C/c1ccc(-c2ccc(S(N)(=O)=O)cc2)o1	-	-	.	-	-	-	.	.	.	.
COc1cc(C(=O)OCC(=O)NC(=O)NC2CCCCC2)cc(Cl)c1OC	-	-	.	-	-	-	.	.	.	.
CCOC(=O)C1=CCN(S(=O)(=O)c2ccc(C)cc2)C1c1cccc(Cl)c1 (centres undefined)	.	.	.	.	.	-	.	.	.	.
CC(C)CN(/C=N/c1sc2c(c1C#N)CCCCC2)CC(C)C	-	-	-	-	-	-	.	.	.	.
C/C(=N\NC(=O)COc1ccc([N+](=O)[O-])cc1)c1ccco1	-	-	.	-	.	-	.	.	.	.
SMILES	GRK2 aptamer HTS	TMEM16A act	TLR4 MyD88 comp	TLR9-MyD88 block	ANO1 block	NOD2-RIPK2 inh	TMEM16A reconf	TMEM16A Ca cntr	YFP-HEK293 quench	ClC-1 inh
Cc1cc(C)cc(NC(=O)C2(c3ccccc3)CC2(Cl)Cl)c1 (centres undefined)	-	-	-	-	25	-	-	-	-	-
FC(F)(F)c1ccccc1Cc1c(-c2ccco2)nc2ccc(Br)cn12	.	.	.	.	.	-	.	.	.	.
O=C1CCCC2=C1C1(CCCC1)N=C(Nc1nc3cc(-c4ccccc4)ccc3o1)N2	.	.	.	.	.	-	.	.	.	.
Cc1ccc(C2(C)NC(=O)N(CC(=O)Nc3cc(S(=O)(=O)N4CCOCC4)ccc3OC(C)C)C2=O)cc1 (centres undefined)	.	-	.	-	.	-	.	.	.	.
COCCNC(=O)C1(C)CCCN(Cc2csc(-c3ccc(Cl)cc3)n2)C1 (centres undefined)	.	.	.	.	.	-	.	.	.	.
Cc1ccc(-n2c(C)cc(C(=O)CSc3nncs3)c2C)cc1	-	-	-	-	100	-	50.5%	-	-	-
N#C/C(=N\Nc1cccc(Cl)c1)C(=O)c1ccccc1	-	-	-	-	100	-	26.5%	-	-	-
COc1ccc(C(=O)Nc2sc3c(c2C(=O)NCc2ccco2)CCCC3)cc1OC	-	-	-	-	25	-	-	-	-	-
CC(Sc1nc2sc3c(c2c(=O)n1-c1ccccc1)CCCC3)C(=O)O (centres undefined)	-	-	.	-	-	-	.	.	.	.
Nc1nc(N)c2c(ccc3c2ccn3Cc2cccc([N+](=O)[O-])c2)n1	.	.	.	.	.	-	.	.	.	.
Cc1c(Nc2cc(N3CCOCC3)c3nonc3c2[N+](=O)[O-])c(=O)n(-c2ccccc2)n1C	-	.	-	.	-	.	.	.	.	.
O=C(O)[C@H](Cc1ccccc1)N1C(=O)c2ccncc2C1=O	-	-	-	-	100	-	-	-	-	-
C/C(=N\NC(=O)C(C)Sc1ccccc1)c1ccc([N+](=O)[O-])cc1 (centres undefined)	-	-	.	-	-	-	.	.	.	.
CCOC(=O)c1c(NC(=O)CSc2nnc(Cc3ccccc3)o2)sc(C(C)=O)c1C	-	-	-	-	25	-	16%	-	-	-
Cc1ccc(S(=O)(=O)N2C3CC(c4ccccc4)N(S(=O)(=O)c4cccc(Cl)c4)CC3C(=O)C[C@H]2c2ccccc2)cc1 (some centres undefined)	.	.	.	.	.	-	.	.	.	.
Cc1ccc(/C=N/N2C(=S)SC(C)(C)C2N(O)C(=O)Nc2ccc([N+](=O)[O-])cc2)cc1 (centres undefined)	-	-	-	-	-	-	.	.	.	.
CCCCSc1nnc2c(n1)[nH]c1ccccc12	-	-	-	-	25	-	-	-	-	-
Cc1ccc(Nc2nc(Nc3ccc(C)cc3)nc(SC3=NCCS3)n2)cc1	-	-	-	-	-	-	.	.	.	.
CC(C)c1c(C(=O)N/N=C/c2ccsc2)nnn1-c1nonc1N	-	-	.	-	-	-	.	.	.	.
O=C(Nc1nc(-c2cccs2)c(C(=O)C(F)(F)F)s1)c1ccccc1	-	-	-	-	100	-	53.0%	-	-	-
Cc1ccc(/C(N)=N/OC(=O)CN(C)S(=O)(=O)c2ccc(C)cc2)cc1	-	-	.	-	-	-	.	.	.	.
